Hit rate of the full screen: of about 190,000 compounds, about 1,300 (0.68%) were called active. Rule as the data show it: active = inhibition above about 50%; inactive = the rest. For the sample, actives were picked, then their nearest neighbours and some compounds at random.

This assay deals with Mannose-6-phosphate isomerase (Homo sapiens) (UniProt P34949). The assay can be described thus: MPI inhibition at elevated mannose 6-phosphate – biochemical, fluorescence intensity, high mannose 6-phosphate, primary screen (AID 1220). The following applies: recombinant PMI enzyme, coupled fluorescence intensity; at 20 µM; active compounds read high.
Chain of Mannose-6-phosphate isomerase (Homo sapiens) (P34949 whole entry, looked up): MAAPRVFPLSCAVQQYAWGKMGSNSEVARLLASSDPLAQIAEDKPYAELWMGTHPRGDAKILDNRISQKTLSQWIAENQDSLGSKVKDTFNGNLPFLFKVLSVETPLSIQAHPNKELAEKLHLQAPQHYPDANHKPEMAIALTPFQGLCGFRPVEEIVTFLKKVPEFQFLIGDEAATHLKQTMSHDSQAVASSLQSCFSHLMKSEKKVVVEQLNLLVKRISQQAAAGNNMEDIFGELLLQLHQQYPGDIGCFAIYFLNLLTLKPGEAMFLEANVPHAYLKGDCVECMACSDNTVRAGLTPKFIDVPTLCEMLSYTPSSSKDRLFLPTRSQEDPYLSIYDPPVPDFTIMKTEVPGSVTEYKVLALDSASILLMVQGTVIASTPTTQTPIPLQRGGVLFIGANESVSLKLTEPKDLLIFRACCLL
On to `CC1Oc2ccccc2N(CC(=O)NCc2cccs2)C1=O` (stereo not drawn), for which the inhibition is 5.4% (inactive).
As to `O=C(O)c1ccccc1NS(=O)(=O)c1ccc2c3c(cccc13)C(=O)N2`, the inhibition was -2% (inactive).
On to `CCOc1ccc(CN2CCN(S(=O)(=O)c3ccc(NC(C)=O)cc3)CC2)cc1OC`, for which the inhibition was -3.6% (inactive).
Consider `Cc1cc(C)c(S(=O)(=O)c2ccccc2)c(Cl)n1`, for which the inhibition was 5.7% (inactive).
In the case of `COc1ccc(NC(=O)CSCc2ccc(C)cc2)cc1`, the inhibition was 1.9% (inactive).
Turning to `Cc1nn(Cc2c(F)c(F)c(F)c(F)c2F)c(C)c1NC(=O)c1ccc(COc2cc(Cl)ccc2Cl)cc1`, the inhibition was 0.7% (inactive).
As to `COCc1ccc(CN2CCc3c([nH]c4ccccc34)C2CC(C)C)o1` (stereo not drawn), the inhibition was 52% (active).
For the compound `O=C(c1ccco1)c1coc2c1cc(O)c1ccccc12`, the inhibition was 51.1% (active).
Regarding `COCCCNC(=O)CCCCCNS(=O)(=O)c1ccc(Br)cc1`, the inhibition was -6.2% (inactive).
For `CN=C1SC(CC(=O)Nc2cc(Cl)ccc2Cl)C(=O)N1C` (stereo not drawn), the inhibition is -9.7% (inactive).
Consider `CCN(C(=O)CSc1nnc(-c2c[nH]c3ccccc23)o1)C1CCS(=O)(=O)C1` (stereo not drawn), for which the inhibition was 4.2% (inactive).
Consider `CCOc1cc(N2CCOCC2)c(OCC)cc1NC(=O)c1ccc(=O)n(Cc2ccccc2)n1`, for which the inhibition is 7.5% (inactive).
Turning to `C#CCNC(=O)C1=C[C@@H](c2ccc(C(F)(F)F)cc2)C[C@@H](OCCCCO)O1`, the inhibition is 38.5% (inactive).
As to `CCOC(=O)N1CCN(C(=O)C2CCN(Cc3nc(-c4ccccc4C)oc3C)CC2)CC1`, the inhibition is -4.9% (inactive).
The figure for `CCOC(=O)Nc1sc2c(c1C(N)=O)CCC(C)C2` (stereo not drawn) is -7.3% (inactive); for `CC(=O)N1CC=C2C(C#N)=C(N)C(C#N)(C#N)C(CCc3ccccc3)C2C1` (stereo not drawn) it is 14% (inactive).
The figure for `COc1ccc2c(c1)C1=NN(/C(C)=C/C(C)=O)C(c3ccc(F)cc3)C1CC2` (stereo not drawn) is 56.3% (active); for `CC1CCC(C(C)C)C(OC(=O)COC(=O)c2cccn2C)C1` (stereo not drawn) it is 16% (inactive).
On to `O=C(Oc1c(CN2CCOCC2)cc(Cl)c2cccnc12)c1ccc(F)cc1`, for which the inhibition is 40.1% (inactive).
With `COc1cc(CN2CCN(c3ccc(C)cc3)CC2)cc([N+](=O)[O-])c1O`, the inhibition is 10.7% (inactive).
The figure for `COc1ccc2c(c1)CC/C(=C/c1cc(OC)c(OC)c(OC)c1)C2=O` is 52.2% (active); for `COc1ccc(N2CCN(c3nc4ccccn4c(=O)c3C=O)CC2)cc1` it is 42.4% (inactive); for `O=C(CCN1C(=O)c2cccnc2C1=O)NC1CCCCCC1` it is 9.7% (inactive).
`CC(C)(C)NCc1cc2ccccc2[nH]c1=O`: the inhibition is 6.8% (inactive).
As to `CN(C)CC/C=C1/c2ccccc2Sc2c(O)cc(Cl)cc21`, the inhibition was 50% (active).
In the case of `Cc1nc(NCC2CCCO2)c2nnn(Cc3ccccc3)c2n1` (stereo not drawn), the inhibition is -3% (inactive).
Take `CC(Nc1ccccc1)C(=O)Nc1ccc(F)cc1` (stereo not drawn): the inhibition is -11.4% (inactive).
With `COc1cccc(NC(=O)CSCC(=O)O)c1`, the inhibition was 8.3% (inactive).
For the compound `Cn1ncc(N=Cc2ccccc2O)c1C(=O)Nc1ccccc1`, the inhibition was 16.9% (inactive).
Take `CC(C)c1ccc(C2CC(=O)N3CN(Cc4ccco4)CSC3=C2C#N)cc1` (stereo not drawn): the inhibition is 76% (active).
On to `CC(=O)N(C)c1ccc(NC(=S)Nc2cccc3ccccc23)cc1`, for which the inhibition is 55.1% (active).
Consider `Cc1n[nH]c(=S)n1/N=C/c1ccc(-c2ccccc2[N+](=O)[O-])o1`, for which the inhibition is 21.2% (inactive).
As for `CCC(C)c1ccc(O)c(N)c1` (stereo not drawn), the inhibition is 31.5% (inactive).
Take `Cn1c(CN2CCCC2)nc2cc(NC(=O)c3cccs3)ccc21`: the inhibition was -21.8% (inactive).
In the case of `Cc1ccc(NC(=S)Nc2ccc3nc(-c4ccccn4)c(-c4ccccn4)nc3c2)cc1C`, the inhibition is 63.1% (active).
For the compound `CN1c2ccccc2N(C)C1(C)c1ccccc1`, the inhibition is 31.1% (inactive).
The figure for `N#Cc1c(N2CCCCC2)nc(N2CCCCC2)c2c1CCN(Cc1ccccc1)C2` is 8% (inactive); for `N#Cc1ccc(C(=O)Nc2cc(S(=O)(=O)N3CCCC3)ccc2OCC(F)(F)F)cc1` it is -0.6% (inactive); for `CCOc1ccc(NC(=O)C2CCN(C(=O)NC3CCCCC3)CC2)cc1` it is -11.9% (inactive).
Consider `CCOC(=O)c1ccccc1NC(=O)CSc1ccccc1`, for which the inhibition is -10.2% (inactive).
Turning to `Cc1ccsc1C1C(C#N)=C(N)N(N(C)C)C2=C1C(=O)CCC2` (stereo not drawn), the inhibition is 15.7% (inactive).
Turning to `COc1cc(OCC(N)=O)cc(OC)c1OC`, the inhibition is 7.1% (inactive).
Turning to `N=C1S/C(=C\c2ccccc2F)C(=O)N1c1ccc(F)cc1`, the inhibition was 3.1% (inactive).
For `Oc1ccc(NC(=S)Nc2ccc(O)cc2)cc1`, the inhibition is 66.7% (active).
Regarding `CCn1c(/C=N/c2nc3ccccc3n2C)nc2ccccc21`, the inhibition was 33.8% (inactive).
For the compound `Brc1ccc(/C=N/Nc2ccccn2)cc1`, the inhibition was -7.7% (inactive).
On to `CSc1nc2c(cc1C#N)CCCCC2`, for which the inhibition is -0.4% (inactive).
Regarding `COc1ccc(C(NC(C)=O)c2c(O)ccc3ccccc23)cc1OC` (stereo not drawn), the inhibition was 8.9% (inactive).
Take `Cc1ccc(O)c(CNc2cccc3cccnc23)c1`: the inhibition is 63.8% (active).
Regarding `O=C(O)c1cc2c(ccc3ccccc32)o1`, the inhibition is 9.6% (inactive).
The figure for `Cc1ccc(NC(=S)Nc2cccc3cnccc23)cc1C` is -34.8% (inactive); for `Nc1ccccc1N=c1ssnc1Cl` it is 38.1% (inactive); for `O=C(/C=C/c1ccccc1Cl)NCc1ccccc1` it is 7.8% (inactive).
Consider `COc1cccc(N2CCN(c3ccc(S(=O)(=O)N4CCCC4)cc3)CC2)c1`, for which the inhibition is 18.6% (inactive).
For `Cc1ccc(N(Cc2ccc([N+](=O)[O-])cc2)C(=O)c2ccco2)cc1C`, the inhibition was 4.7% (inactive).
With `COc1cc(/C=N/N2CCOCC2)ccc1OCc1ccccc1`, the inhibition is -7.2% (inactive).
The figure for `COc1ccc2c(c1)O[C@H](c1ccc3c(c1)OCO3)[C@@H](O)C2=O` is -2.7% (inactive); for `CN1CSC2=C(C#N)C(c3cccc(OCc4ccccc4)c3)CC(=O)N2C1` (stereo not drawn) it is 59.9% (active); for `O=C(/C=C/c1ccccc1Cl)Nc1ccncc1` it is -5.1% (inactive).
Turning to `N#CC1=C(N)Oc2c(O)cc3ccccc3c2C1c1ccsc1` (stereo not drawn), the inhibition is 30.3% (inactive).
Regarding `COc1ccc(O)c(/C=N/NC(=O)c2ccc(CSc3nc(C)cc(C)n3)cc2)c1`, the inhibition is -12.2% (inactive).
Regarding `O=[N+]([O-])c1cc(-c2ccc(C(=S)N3CCOCC3)o2)ccc1Cl`, the inhibition was 61% (active).
The figure for `O=C(/C=C/c1ccc2c(c1)OCO2)NCCSCc1ccc(Cl)cc1Cl` is 12.8% (inactive).
With `CCC(=O)OCCNc1cc(Sc2nccn2C)c2nonc2c1[N+](=O)[O-]`, the inhibition is 50.8% (active).
Regarding `Cc1ccc(C(=O)CC2(O)C(=O)N(C)c3ccccc32)s1` (stereo not drawn), the inhibition is 9.4% (inactive).
On to `CCS(=O)(=O)N1Cc2ccccc2CC1C(=O)Nc1ncc(C)s1` (stereo not drawn), for which the inhibition was -7.1% (inactive).
For `COC(=O)c1ccc2c(c1)N(C)C(=O)CS2`, the inhibition is 6.4% (inactive).
Regarding `O=C(Nc1ccccc1N1CCCCC1)c1ccc(-c2cccc(Cl)c2)o1`, the inhibition was 1.7% (inactive).
For `Cc1cc(C)cc(NC(=S)/C(=C(\[O-])c2ccc(Cl)s2)[n+]2cccc(C)c2)c1`, the inhibition is 51.9% (active).
As to `CCOC(=O)C1=C(C)NC(=O)NC1c1ccc(N(CC)CC)cc1` (stereo not drawn), the inhibition was 25.8% (inactive).
Take `O=C(O)c1cccc(N2C(=O)/C(=C/c3ccc(SCc4ccc(Cl)cc4)o3)SC2=S)c1`: the inhibition was 67.9% (active).
The figure for `COc1cc(SC)ccc1C(=O)Nc1ccc(Cl)cn1` is 2.4% (inactive).
On to `COc1ccc(NC(=S)Nc2ccc3cn[nH]c3c2)cc1`, for which the inhibition was 48.7% (inactive).
For the compound `COC(=O)c1ccc(CC(=O)c2c(C)cc(O)cc2O)o1`, the inhibition was 50.8% (active).
The figure for `Cc1ccc(/C=C/C(=O)N2CCCN(C(=O)/C=C/c3ccc(C)cc3)CC2)cc1` is 2.5% (inactive).
Regarding `CCn1c(CN2CCN(C(=O)c3ccco3)CC2)nc2c1c(=O)n(C)c(=O)n2C`, the inhibition was -1% (inactive).
In the case of `CCNc1nc(NCC)nc(C(=O)NN)n1`, the inhibition was -16.1% (inactive).
`CC(=O)Nc1c(O)c2ccccc2[nH]c1=O`: the inhibition is 17.5% (inactive).
The figure for `CCOC(=O)c1cc(C(=O)c2ccccc2O)cn2c(=O)c3c(C)c(C)sc3nc12` is 16.1% (inactive); for `Cc1ccc(S(=O)(=O)Cc2ccc(C(=O)N3CCc4ccccc4C3)o2)cc1` it is -0.7% (inactive); for `Cn1c(CNc2ccccc2O)nc2ccccc21` it is 61.3% (active).
For the compound `Cc1cccc(/N=C/c2c(O)ccc3oc4c(c23)CCCC4)n1`, the inhibition was 13.6% (inactive).
The figure for `O=C(Nc1nc2ccc(F)cc2s1)C1CCN(S(=O)(=O)c2cc([N+](=O)[O-])ccc2Cl)CC1` is 13.7% (inactive).
As to `Cc1ccccc1NC(=S)NCc1ccc(Cl)cc1`, the inhibition was 9.2% (inactive).
Consider `COc1ccc(NC(=O)CN2CCN(CC(=O)Nc3ccc4c(c3)OCO4)CC2)cc1`, for which the inhibition was 0.8% (inactive).
The figure for `Cc1ccc(S(=O)(=O)/N=C(\c2ccccc2)N(C)S(=O)(=O)c2ccccc2)cc1` is -11.9% (inactive).
Turning to `Cc1ccc(C)n1-c1ccccc1N`, the inhibition was 57.3% (active).
The figure for `CCOC(=O)c1c(-c2ccc(C)s2)csc1NC(=O)c1ccco1` is 3.5% (inactive).
Take `COCc1cc(C)[nH]c(=O)c1C#N`: the inhibition is -5.6% (inactive).
Turning to `CCC(=O)N(C1=C(NC)C(=O)c2ccccc2C1=O)C(C)C`, the inhibition was 62.3% (active).
As to `Cc1ccc(NC(=S)N2CCN(S(=O)(=O)c3c(F)cccc3F)CC2)cc1C`, the inhibition was 11.5% (inactive).
`CCc1ccc(C2=NN(S(C)(=O)=O)C(c3cccs3)C2)cc1` (stereo not drawn): the inhibition was 3.7% (inactive).
The figure for `Cc1nn(CCO)c(C)c1Oc1ccccc1O` is 4% (inactive); for `COC(=O)[C@@H](N)Cc1ccc(O)cc1` it is 6.4% (inactive); for `O=C(NCc1ccccc1)C1=C[C@@H](c2csc3ccccc23)C[C@@H](OCCCCO)O1` it is 53.8% (active).
Consider `CCOC(=O)c1c(-c2ccccc2)csc1NC(=S)NC`, for which the inhibition was 14.4% (inactive).
Turning to `CCN(C(=O)CN1CCN(c2ccc(O)cc2)CC1)c1c(N)n(Cc2ccccc2)c(=O)[nH]c1=O`, the inhibition was 51.6% (active).
In the case of `COc1ccc(O)c(CNc2ccccc2F)c1`, the inhibition is 17.2% (inactive).
With `CC(C)CN(C(=O)CN1CCN(c2ccc(F)cc2)CC1)c1c(N)n(CC(C)C)c(=O)[nH]c1=O`, the inhibition was -8.7% (inactive).
Turning to `COC(=O)c1ccc(CSc2cc(C)c3cc(C)cc(C)c3n2)o1`, the inhibition is -4.5% (inactive).
`CC(C)Cc1nnc(NC(=O)CSc2nc(N)cc(=O)[nH]2)s1`: the inhibition is -6.4% (inactive).
As for `COc1cc([N+](=O)[O-])cc2cc(C(=O)NC(C)(C)C)c(=O)oc12`, the inhibition was 15.7% (inactive).
Turning to `Nc1ccc2nc(C(F)(F)F)[nH]c2c1`, the inhibition was 37% (inactive).

For orientation: inhibition means the change of the read-out against control, counted positive when it falls.
